Hits are enriched below; roughly 1.8% of the tested compounds scored in any of these assays.
PAD4 inh: blocks human protein arginine deiminase 4 | Q9UM07 | recombinant PAD4, RCA probe fluorescence polarization | inhibition, % at 6.36 µM | 330,000 tested, 0.41% active | AID 485272;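 active = percent inhibition above a cutoff equal to the mean of all tested compounds plus 3 SD, cut at about 15% in these data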;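 also: 0% = PAD4 with RCA probe and DMSO and 100% = probe without PAD4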
Target sequence (Q9UM07 whole entry, looked up): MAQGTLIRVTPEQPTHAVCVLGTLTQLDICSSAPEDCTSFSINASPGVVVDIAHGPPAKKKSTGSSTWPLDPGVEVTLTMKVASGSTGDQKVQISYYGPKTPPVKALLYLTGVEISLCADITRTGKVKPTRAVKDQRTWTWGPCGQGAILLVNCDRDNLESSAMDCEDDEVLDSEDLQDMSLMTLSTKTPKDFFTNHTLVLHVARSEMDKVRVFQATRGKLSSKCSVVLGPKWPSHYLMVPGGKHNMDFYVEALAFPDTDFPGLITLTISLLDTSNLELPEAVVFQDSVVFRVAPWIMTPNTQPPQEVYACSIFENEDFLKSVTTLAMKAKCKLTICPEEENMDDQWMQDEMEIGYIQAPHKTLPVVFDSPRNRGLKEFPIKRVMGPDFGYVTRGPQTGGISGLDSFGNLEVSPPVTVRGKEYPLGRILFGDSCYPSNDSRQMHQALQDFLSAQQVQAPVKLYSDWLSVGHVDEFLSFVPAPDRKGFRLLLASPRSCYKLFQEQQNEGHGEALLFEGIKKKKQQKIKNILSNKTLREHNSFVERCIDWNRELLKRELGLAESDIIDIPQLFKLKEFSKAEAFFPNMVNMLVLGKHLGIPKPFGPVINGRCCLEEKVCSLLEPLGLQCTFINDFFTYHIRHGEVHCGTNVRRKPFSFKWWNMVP
GSTO1 counter: GSTO1 inhibition, counter-screen for RBBP9 inhibitors. 300,000 tested, 1.1% active. inhibition, % at 5.96 µM. recombinant GSTO1, activity-based probe fluorescence polarization. P78417;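 active = inhibition above the campaign mean inhibition plus 3 SD, cut at about 35% in these data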;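 also: 0% = GSTO1-1 with DMSO and 100% = wells lacking GSTO1-1 enzyme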
LYPLA1 counter: blocks human lysophospholipase 1, a PME1 counter-screen; O75608; recombinant LYPLA1, FP-Rh probe fluorescence polarization; inhibition, % at 5.9 µM; 320,000 tested, 0.16% active;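 active = inhibition above the mean of all tested compounds plus 3 SD, set per campaign, cut at about 14% in these data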;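 also: inhibitors block serine hydrolase probe labeling of LYPLA1 so polarization falls; 0% = enzyme with DMSO and 100% = wells lacking LYPLA1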
PME-1 inh: PME-1 (human) inhibition; recombinant PME-1, FP-Rh probe fluorescence polarization; AID 2130; 320,000 tested, 0.53% active; Q9Y570; inhibition, % at 5.9 µM;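 active = inhibition above the campaign mean of all compounds plus 3 SD, cut at about 26% in these data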;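 also: competitive labeling of PME-1 active site by serine hydrolase directed probe; 0% = PME-1 with DMSO and 100% = wells lacking PME-1 enzyme; inhibitors block probe labeling so polarization falls and inhibition rises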
Fam108B counter: blocks mouse Fam108B hydrolase in RBBP9 counter-screen. recombinant Fam108B, FP-Rh probe fluorescence polarization. inhibition, % at 9.51 µM. 300,000 tested, 0.33% active. AID 1947;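 active = inhibition above the screen mean inhibition plus 3 SD, computed separately per campaign, cut at about 18% in these data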;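 also: inhibitors lower polarization as less probe binds the enzyme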
LYPLA2 inh: blocks human lysophospholipase 2, a PME1 counter-screen | O95372 | recombinant LYPLA2, FP-Rh probe fluorescence polarization | inhibition, % at 5.9 µM | 320,000 tested, 0.38% active | AID 2177;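 active = inhibition above the screen-wide mean plus 3 SD, limit set per campaign, cut at about 26% in these data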;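 also: 0% = LYPLA2 with DMSO and 100% = wells lacking LYPLA2 enzyme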
Active calls of the source: *; . = no result shown.

SMILES | PAD4 inh | GSTO1 counter | LYPLA1 counter | PME-1 inh | Fam108B counter | LYPLA2 inh
CCOc1c(OC(C)=O)ccc(/C=C2\N=C(SCC)SC2=O)c1[N+](=O)[O-] | 4 | 20 | -1 | 4 | 2 | -1
Cc1cc(C)n2nc(S(=O)(=O)NC(C)(C)C)nc2n1 | -8 | 5 | 0 | -1 | 2 | -3
Cc1ccc(N=Cc2cc3c(cc2[N+](=O)[O-])OCO3)cc1[N+](=O)[O-] | -12 | 36* | -4 | 8 | 8 | -5
COc1ccc2[nH]c3c(c2c1)CCN1C(=O)C(CC(=O)NC(C)(C)C)C[C@H](C(=O)N(C(C)C)C(C)C)[C@@]31C (stereo partly specified) | -3 | . | . | . | . | .
O=C(CCl)Nc1c(C(=O)Nc2ccc3c(c2)OCCO3)oc2ccccc12 | -4 | 36* | -6 | -1 | -1 | -8
COc1ccc(/C=N/Nc2cc(C)nc(-n3nc(C)cc3C)n2)c(OC)c1 | -1 | 4 | 2 | 54* | 2 | 1
COc1ccccc1N1CCN(C(=O)c2cccc(C(=O)N3CCN(c4ccccc4OC)CC3)c2)CC1 | -8 | 5 | -3 | -4 | -1 | -1
CC(C)CC1NC(=O)c2cc(Cl)ccc2-n2c1nc1ccc(F)cc1c2=O (stereo unspecified) | -5 | . | . | . | . | .
CCCN(CCC)S(=O)(=O)c1ccc(Cl)c([N+](=O)[O-])c1 | -4 | 35* | -2 | -5 | 4 | 0
CN(C)c1ccc(S(=O)(=O)NCC(=O)NCc2ccccc2)cc1[N+](=O)[O-] | 2 | 6 | 1 | 5 | 4 | 12
Oc1ccc(/C=N/N2CCOCC2)c(O)c1O | 14 | 38* | 0 | 4 | 6 | -3
COc1ccc(/C=C/c2nc3cc(-c4ccccc4)ccc3o2)cc1O | -1 | -4 | -11 | -3 | 9 | -5
Oc1ccc(O)cc1 | -2 | 56* | 0 | -2 | -4 | 2
Cc1ccc(S(=O)(=O)NCCSc2nnnn2-c2cc(C)ccc2C)cc1 | -5 | 35* | -5 | 8 | 4 | -8
Cc1cc(OCC(=O)NCCCN2CCOCC2)c2c(C)c(C)c(=O)oc2c1 | 1 | 5 | 4 | 5 | 1 | 4
Cc1ccc(C(=O)CSC2=C(C#N)C(c3ccco3)C3=C(CCCC3=O)N2)cc1 (stereo unspecified) | -1 | -4 | -1 | 32* | -2 | 2
O=C1CNC(=S)N1CCc1ccc(O)c(O)c1 | -3 | 60* | 1 | 1 | 0 | 3
COc1cc2[nH]c(C(=O)NN)c(N)c2cc1OC | 8 | 39* | -4 | 4 | 9 | -8
COc1ccc(NC(=O)CN2C(=O)C(=O)N(C3CCCC3)C2=O)c(OC)c1 | -5 | . | . | . | . | .
Cc1cc(O)c(C(C)C)cc1NS(=O)(=O)c1ccccc1 | -1 | -8 | -2 | 2 | 3 | -3
COc1cccc2[nH]c3c(N4CCN(Cc5ccc6c(c5)OCO6)CC4)ncnc3c12 | -4 | 1 | -4 | 20 | 4 | -1
CCNc1ccccc(C(=O)/C=C/c2ccc3c(c2)OCO3)c1=O | -5 | 44* | 4 | 3 | 6 | 2
CCN(CC)c1cccc(OCC(=O)N(C)CCC#N)c1 | 45* | -27 | -13 | -24 | -28 | -38
CSC1=NSC2=NC(=O)/C(=C\c3cccs3)C(=N)N12 | -4 | -10 | -5 | 2 | 7 | 0
COc1ccccc1C(=O)NNC(=O)C(=O)NC(C)C | -3 | 12 | -2 | -1 | 2 | -5
SMILES | PAD4 inh | GSTO1 counter | LYPLA1 counter | PME-1 inh | Fam108B counter | LYPLA2 inh
CC(C)c1ccc(NS(=O)(=O)c2ccc3[nH]cc(C(=O)N4CCC(C(N)=O)CC4)c(=O)c3c2)cc1 | -5 | 55* | 0 | -2 | -2 | -11
COc1cc(/C=C/c2ccc3cccc(O)c3n2)ccc1O | -5 | 18 | 6 | 34* | 14 | 9
Cc1ccc(NC2CCCCC2NS(=O)(=O)c2ccccc2)c(C)c1 (stereo unspecified) | 3 | -8 | -4 | 0 | 3 | -2
COc1ccc(-n2nc(C(=O)NCC(=O)N3CCN(c4ccccc4)CC3)c3ccccc3c2=O)c(OC)c1 | 2 | 3 | -2 | 4 | 1 | 22
CCNc1ccc(Br)cc(C(=O)/C=C/c2ccc3c(c2)OCO3)c1=O | 6 | 53* | 2 | 7 | 9 | 23
COc1ccccc1-n1cc(C(=O)NCC(=O)NCc2ccc(F)cc2)c2ccccc2c1=O | 3 | -1 | 0 | 6 | 4 | 4
CCn1nnc2cc(C(=O)OCC(=O)N(C)Cc3cccc(F)c3)ccc21 | -14 | . | . | . | . | .
CCN(CC)C(=O)CSc1nc2c(sc(=S)n2-c2ccccc2)c(=O)n1Cc1ccco1 | 5 | -3 | -5 | 63* | 5 | 1
CCOC(=O)c1ccc(N2NC(=O)/C(=C/c3ccc(OC(=O)c4ccco4)c(OC)c3)C2=O)cc1 | -2 | 37* | 0 | 2 | 9 | 5
Cc1nnsc1C(=O)NC1CCCc2c1cnn2-c1ccc(C(C)(C)C)cc1 (stereo unspecified) | 0 | 35* | 3 | 2 | -3 | 10
O=C(O)CSC1CC(=O)N(c2ccc(Cl)c(Cl)c2)C1=O (stereo unspecified) | -5 | 5 | -5 | -1 | -2 | -4
Cc1ccc(C(=O)NC2(O)C(=O)c3ccccc3C2=O)cc1C | 9 | 75* | 5 | 2 | 7 | 6
CC1=NN(c2cccc(F)c2)C(=O)/C1=C/c1ccc(N(C)C)cc1 | -3 | 4 | 0 | 4 | 2 | 5
CCn1c2ccccc2c2cc(NC(=O)c3ccccc3[N+](=O)[O-])ccc21 | 2 | 1 | -1 | 30* | 13 | -4
O=[N+]([O-])c1c(NCCCO)cc(SCc2ccco2)c2nonc12 | 6 | 35* | -4 | -2 | 7 | 5
O=C1N[C@@H](Cc2ccccc2)COC(=O)[C@@H](Cc2ccc(F)cc2)C/C=C\C[C@@H]1CC(=O)N(CCO)Cc1ccccc1 | -1 | . | . | . | . | .
Cc1csc(N/N=C/c2ccc(O)c([N+](=O)[O-])c2)n1 | 5 | 84* | 4 | -1 | 17 | 5
N#CC1=C(N)C(C#N)(C#N)C(c2ccncc2)C2CN(C(=O)OCc3ccccc3)CC=C12 (stereo unspecified) | 6 | 10 | 6 | 31* | 1 | 13
O=C(CCl)N1CCN(C(=O)C2COc3ccccc3O2)CC1 (stereo unspecified) | -4 | . | . | . | . | .
COc1ccc(/C=N/Nc2ccc(C(=O)O)cc2)cc1Br | 1 | 11 | 2 | 2 | 7 | 1
Cc1ccc(S(=O)(=O)NN2C(=O)/C(=C/c3cccs3)SC2=S)cc1 | -9 | 37* | -2 | -2 | -1 | -5
Oc1ccc(/C=N/Nc2ccnc3cc(Cl)ccc23)c(O)c1 | -4 | 9 | -2 | 27* | 4 | 3

Assay outcomes: PubChem, The Scripps Research Institute Molecular Screening Center
